The list is not random: actives were taken first. Their share in the collection is about 14%.
FBPA Giardia inh: qHTS Assay for Inhibitors of Fructose-1,6-bisphosphate Aldolase from Giardia Lamblia; 290,000 compounds, 0.71% hits; Potency, µM (doses to about 59.6 µM), for the others: top-dose activity, negative = inhibition, actives largely listed as inhibitors; purified Giardia FBPA; A8B2U2; further: potency means the concentration at half of the fitted maximal effect; nearly all actives have a fitted effect of over 55% in size
Target sequence (A8B2U2 whole entry, looked up): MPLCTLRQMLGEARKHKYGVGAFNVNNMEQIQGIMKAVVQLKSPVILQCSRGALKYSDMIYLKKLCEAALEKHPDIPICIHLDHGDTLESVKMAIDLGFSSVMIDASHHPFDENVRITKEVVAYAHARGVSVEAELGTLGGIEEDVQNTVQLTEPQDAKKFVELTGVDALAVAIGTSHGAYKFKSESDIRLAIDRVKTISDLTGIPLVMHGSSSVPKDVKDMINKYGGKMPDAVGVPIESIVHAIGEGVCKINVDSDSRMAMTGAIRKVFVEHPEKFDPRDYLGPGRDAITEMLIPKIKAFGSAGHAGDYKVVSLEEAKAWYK
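40 nM FBPA preincubated 10 min at RT with compound (up to 57.5 uM final), then substrate plus GAPDH/TPI/NAD/arsenate coupling and diaphorase/resazurin added. Fluorescence read after 20 min at RT, 525/598 nm.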
Pf growth 48h: Primary qHTS for delayed death inhibitors of the malarial parasite plastid, 48 hour incubation; P. falciparum luciferase growth in erythrocytes, 48 h; Potency, µM (titrated, usually from 28.7 µM), for inactives: at the top dose activity change, negative = inhibition, hits mostly inhibitors; 310,000 compounds, 5.9% hits; AID 504832, 2011; further: potency means the concentration at half of the fitted maximal effect
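Cell-based growth assay: transgenic P. falciparum expressing firefly luciferase, cultured in red cells within RPMI 1640 containing 0.5% w/v Albumax, 24 mM bicarbonate and gentamycin. A drop in luciferase activity indicates inhibition.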
HCMV inh: qHTS Assay for inhibitors of the human cytomegalovirus (HCMV) | 410,000 compounds, 4.5% hits | HFF cells, HCMV-luciferase reporter, 72 h; active compounds read low | activity change, negative = inhibition, % at 57.5 µM; in the data active means activity change below about -60%; inconclusive means no clear call, values can overlap the other calls; inactive means above about -39%
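Compounds were evaluated in HFFs infected with an HCMV luciferase reporter virus (MOI 1 PFU/cell). Luciferase in lysates collected 72 h post infection served as the replication measure.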
Pf growth 96h: Primary qHTS for delayed death inhibitors of the malarial parasite plastid, 96 hour incubation | P. falciparum luciferase reporter growth, 96 h | Potency, µM (top dose mostly 28.7 µM), for the others: top-dose activity change, negative = inhibition, usual class: inhibitors | 320,000 compounds, 6.9% hits | AID 504834, 2011; further: potency means the concentration at half of the fitted maximal effect
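Erythrocytes infected with luciferase-expressing P. falciparum were dispensed at 2% hematocrit and 0.05% parasitemia (final), then incubated with compounds 96 hours at 37 C in 5% CO2. Luminescence after detection reagent addition reported growth.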
Sm TGR block: qHTS Assay for the Inhibitors of Schistosoma Mansoni Peroxiredoxins | Schistosoma mansoni thioredoxin glutathione reductase (TGR), Q962Y6 | purified TGR, DTNB reduction, TNB absorbance 405 nm | Potency, µM (titrated, usually from 114 µM), without a hit: at the top dose activity change, negative = inhibition, usual class: inhibitors | 360,000 compounds, 3% hits | AID 485364, 2010; further: potency means the concentration at half of the fitted maximal effect; nearly all actives have a fitted effect of over 60% in size
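TGR 20 nM + NADPH 100 uM (dispensed conc.), cpd preinc 15 min RT; start with NADPH (500 uM addition) then DTNB (15 mM addition). Kinetic TNB absorbance, 405 nm filter. Four-parameter Hill fit across titration.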
* marks the source's active call; other numbers are inactive results; ? = inconclusive; . = no result given; + = active, no number; ! = a repeat was not active; [ ] = dose if it differs, or a comment. Unless noted, the call rests on the fitted dose curve; in most records, active means well fitted curve in the direction sought with a large enough effect; inconclusive means small, poorly fitted or top-dose-only effect, or another doubt; inactive means no such curve, though single readings can be large; an effect the other way counts as inactive or inconclusive. On the % scale 0 is the no-effect control and ±100 the full control effect.

SMILES | FBPA Giardia inh | Pf growth 48h | HCMV inh | Pf growth 96h | Sm TGR block
COc1ccc(N/C=C(\[N+](=O)[O-])S(=O)(=O)c2ccccc2)cc1 | -10% | -4% | 52 | 64% | ?
COc1ccc(NS(=O)(=O)c2cc(NC(=O)[C@@H](NC(=O)c3ccccc3)C(C)C)ccc2C)cc1 | -10% | 9.3µM* | -87* | 9.3µM* | 1%
COc1ccccc1CN(C(=O)Cc1cccs1)C(C(=O)NC1CCCC1)c1ccncc1 (centres undefined) | 14% | ? | -16 | 17% | 11%
CCN(CC)CCN(Cc1cc2cc3c(cc2[nH]c1=O)OCO3)C(=S)NCC1CCCO1 (centres undefined) | 3% | -11% | 19 | 15µM* | .
COc1ccccc1CCNC(=O)Cc1c(C)c2c(O)cc(C)cc2oc1=O | . | . | -7 | . | -1%
CCCc1c(CC)c(=N)c2ccccc2n1C | 1% | 0.33µM* | -87* | 2% | -3%
CN(C1(C)CCS(=O)(=O)C1)S(=O)(=O)c1ccc2ccccc2c1 (centres undefined) | . | 0% | -7 | 3% | -1%
COc1ccc(CCC(=O)NCc2nc3cccnc3n2Cc2cccc(OC)c2)cc1 | . | . | ? | . | -2%
Cn1c(C(=O)NC2CCCCC2)cc2c(=O)n(C)c3ccccc3c21 | -6% | . | -27 | 10µM* | -9%
Cc1ccc(Cn2c(N3CCCCCC3)nc3c2c(=O)[nH]c(=O)n3C)cc1 | 10% | 4.1µM* | -11 | . | 2%
O=C(N=Nc1c(O)[nH]c2ccccc12)Nc1ccccc1 | . | . | 95 | . | .
N#Cc1ccc(OCC(=O)Nc2cc(S(=O)(=O)N3CCCCC3)ccc2N2CCCCC2)cc1 | -1% | 1% | -35 | ? | -6%
CCCCn1c(=O)c2c(nc3n2CCCN3Cc2ccccc2)n(C)c1=O | 6% | 5.2µM* | -19 | ? | 11%
Oc1c(Br)cc(/C=N/n2c(-c3ccccc3)n[nH]c2=S)c(O)c1Br | -20% | -3% | . | ? | -59%
CC(=O)N1CCc2c(sc3c2c(=O)n(CCc2ccccc2)c(=O)n3CC(=O)Nc2ccccc2F)C1 | . | . | ? | . | 2%
CCC/C=C(\CCC)C(NC(=O)c1ccc(-c2ccccc2)cc1)c1ccc(C(=O)OC)cc1 (centres undefined) | 3% | . | . | . | .
Nc1cccc2c(=O)c3ccccc3[nH]c12 | -6% | 1.9µM* | -1 | 1.9µM* | -16%
COC(=O)c1ccccc1NC(=O)c1c(C)oc2ncn(C)c(=O)c12 | . | . | -91* | . | -1%
Cc1nnc2ccc(N3CCC4(CC3)OCCO4)nn12 | 0% | 4% | -62* | 24% | 9%
CC[C@H](C)[C@@H]1NC(=O)CNC(=O)c2csc(n2)[C@H](C(C)(C)O)OC(=O)C(C)(C)[C@H](CCCC(C)(Cl)Cl)OC(=O)c2csc1n2 | . | . | -79* | . | .
COc1ccccc1CN1CCN(C(CC(C)C)c2nnnn2Cc2cccs2)CC1 (centres undefined) | -2% | 13µM* | 29 | 58% | -3%
COc1ccc(-[n+]2c(C)cc(/C=C3\Sc4ccccc4N3C)cc2C)cc1 | -26% | 0.74µM* | -99* | ? | -8%
CCCCc1ccc(NC(=O)CSc2nc(=O)n3cc(C)ccc3n2)cc1 | . | ? | -67* | -18% | 7%
O=C(O)/C=C/c1ccc([N+](=O)[O-])o1 | -6% | -2% | -36 | ? | 28µM*
Clc1ccc2[nH]c3c(c2c1)CNCC3 | -12% | 4%[0.00184 µM] | 3 | ? | -34%
SMILES | FBPA Giardia inh | Pf growth 48h | HCMV inh | Pf growth 96h | Sm TGR block
Cc1cc(C)c2c(=O)cc(C(=O)NCc3ccc(S(N)(=O)=O)cc3)oc2c1 | . | . | -13 | . | 4%
O=C(CCn1cnc2onc(-c3ccc(F)cc3)c2c1=O)Nc1cccc(C(F)(F)F)c1 | . | . | -86* | . | 0%
O=C(c1ccco1)N1CCN(C(=O)c2cc(-c3ccccn3)nc3ccccc23)CC1 | 2% | -23% | 53 | 182% | 35µM*
COc1ccccc1CNC(=O)c1ccc2c(c1)N(Cc1cc(C)ccc1C)C(=O)c1ccccc1S2 | . | . | -25 | . | 5%
COC(=O)c1[nH]c2cccc(Cl)c2c1NC(=O)CN1CCCCC1C (centres undefined) | -2% | ? | -29 | 4.1µM* | -2%
COc1cccc(/C=C2\SC(=S)N(CCCC(=O)NC3=NCCS3)C2=O)c1 | 7% | -5% | -29 | -4% | 0%
COc1ccc(S(=O)(=O)N2CCCCC2)cc1NC(=O)CCC(=O)N1CCC(c2ccccc2)=N1 | . | . | 32 | . | .
CCC(C)(C)C(=O)O[C@@H]1C[C@@H](C)C=C2C=C[C@H](C)[C@H](CC[C@@H]3C[C@@H](O)CC(=O)O3)[C@H]21 | -11% | . | . | . | .
COc1ccc(C2NCCc3c2[nH]c2ccccc32)cc1COc1ccc(F)cc1 (centres undefined) | -20% | ? | -98* | ? | -4%
CCOc1ccccc1CNS(=O)(=O)c1cc(-c2onc(C)c2C)ccc1OC | . | . | + | . | -5%
Cc1ccc(S(=O)(=O)c2nc(S(C)(=O)=O)sc2N2CCN(C)CC2)cc1 | . | -26% | -104* | ? | -4%
CC(=O)c1c(C)oc2c(Br)cc(NS(=O)(=O)c3ccc(Br)cc3)cc12 | . | . | 12 | . | 5.6µM*
O=C(CSc1ncnc2ccccc12)Nc1cc(S(=O)(=O)N2CCCCC2)ccc1Cl | 1% | ? | ? | ? | -6%
CCN(Cc1nc2ccccc2c(=O)[nH]1)C(=O)c1cc(C2CC2)nn1-c1ccccc1 | . | ? | -28 | 9.3µM* | -7%
CCc1ccc(-c2nc(CS(=O)CC(=O)NCCc3ccc(C)cc3)c(C)o2)cc1 (centres undefined) | . | . | -16 | . | 22µM*
Cc1cccc([C@@H]2[C@@H]3C(=O)N(Cc4ccccc4)C(=O)[C@@H]3[C@]3(CC(C)C)C(=O)N(c4cccc(Cl)c4)C(=O)N23)c1 | -7% | ? | -3 | ? | 1%
Cc1ccc(-c2nnc(SCC(=O)N/N=C/c3ccc(C)s3)n2-c2ccc(C)cc2)cc1 | 9% | 5% | -63* | ? | 2%
O=C(Nc1ccccc1C(=O)N1CCOCC1)C1CCCO1 (centres undefined) | 1% | -4% | 25 | . | 1%
COc1cccc(C(NC(C)=O)c2nc(-c3cccs3)cs2)c1 (centres undefined) | . | . | 1 | . | .
CCOC(=O)N1CCN(C(=O)C2CCN(S(=O)(=O)CC)CC2)CC1 | -3% | 2% | -1 | 1.7µM* | 3%
O=C(NC1CCCCC1)C(c1ccc2ncccc2c1)N(Cc1ccccc1)C(=O)c1ccc2c(c1)OCCO2 (centres undefined) | 0% | 13µM* | -33 | 10µM* | 8%

Assay outcomes deposited in PubChem BioAssay by National Center for Advancing Translational Sciences (NCATS).
